# Shown are actives, neighbours in structure and some others; about 0.71% of the full set was active somewhere.
# BLM inh: qHTS Assay for Inhibitors of Bloom's syndrome helicase (BLM); RecQ-like DNA helicase BLM (Homo sapiens), P54132; recombinant BLM DNA unwinding, fluorescence dequenching; Potency, µM (highest dose often 56.1 µM), without a hit: at the highest dose activity change, negative = inhibition, actives largely listed as inhibitors; hit rate 0.2% among 350,000; AID 2528, 2010;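 note: plate controls were vehicle for no effect and no enzyme for full effect; nearly all actives have a fitted effect of over 35% in size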
# ERG-DNA inh: qHTS for Small Molecule Inhibitors of the ERG Ets/DNA interaction | AID 624246, 2012 | hit rate 0.028% among 370,000 | fluorescence polarization, His-ERG Ets domain / labelled DNA | Transcriptional regulator ERG (Homo sapiens), P11308 | Potency, µM (top dose mostly 76.9 µM), inactives show at the top dose FP activity, negative = inhibition, hits mostly inhibitors; active = well fitted inhibition curve with a large enough effect in the polarisation, with a control signal flat; inconclusive = small, poorly fitted or top-dose-only effect, or effect the other way, or a change in a side signal; inactive = no such curve, though single readings can be large or run the other way; the % refers to the polarisation;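 note: polarization taken with two DNA probes labelled with fluorescein and Texas red; % of control where 0% means no effect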
# Target sequence (P11308 whole entry, looked up, the tested form may be a part): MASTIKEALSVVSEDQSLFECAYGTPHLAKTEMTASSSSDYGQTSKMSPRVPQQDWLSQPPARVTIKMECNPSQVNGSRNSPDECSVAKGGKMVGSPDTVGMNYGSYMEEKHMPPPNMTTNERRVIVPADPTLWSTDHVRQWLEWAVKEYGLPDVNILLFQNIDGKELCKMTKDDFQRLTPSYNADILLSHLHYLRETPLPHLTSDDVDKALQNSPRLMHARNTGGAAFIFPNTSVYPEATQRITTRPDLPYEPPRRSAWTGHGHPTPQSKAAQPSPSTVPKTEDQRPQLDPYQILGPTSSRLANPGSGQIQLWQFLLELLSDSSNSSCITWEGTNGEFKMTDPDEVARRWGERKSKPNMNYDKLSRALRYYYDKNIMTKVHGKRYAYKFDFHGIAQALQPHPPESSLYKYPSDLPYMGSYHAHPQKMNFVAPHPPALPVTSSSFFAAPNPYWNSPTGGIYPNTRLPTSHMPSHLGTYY
#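 His-tagged ERG Ets domain (1 uM in the protein solution; 300mM KCl, 50mM Tris-HCl, 1mM EDTA, 1mM DTT, pH 7.5) received compound, then a probe mix of 5 nM fluorescein-DNA and 100nM Texas-615-DNA. Fluorescence polarization was read for both dyes.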
# TexasRed fluor: Total Fluorescence Counterscreen for Inhibitors of the Interaction of Thyroid Hormone Receptor and Steroid Receptor Coregulator 2; TRb/SRC2 Texas Red total fluorescence interference; Potency, µM (doses to about 106 µM), for inactives: at the top dose fluorescence change, negative = quenching; hit rate 0.29% among 280,000; active = well fitted curve in either direction with a large enough effect; inconclusive = small, poorly fitted or top-dose-only effect; note: % is set by controls: 0 for no effect and ±100 for the full control effect
#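 Human TRβ ligand-binding domain (0.6 uM) and Texas Red SRC2 peptide (20 nM) in Tris buffer with 1 uM T3 and 5% DMSO were incubated with pinned compound for 5 hr at ambient temperature. Total fluorescence was computed as S + 2P (555/632 nm).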
# RGS12 GoLoco inh: qHTS Assay for Inhibitors of RGS12 GoLoco Motif Activity (Red Fluorophore) | Guanine nucleotide-binding protein G(i) subunit alpha-1 (Homo sapiens), P63096 | Gai1:RGS12 GoLoco peptide FP, rhodamine, 10 min | Potency, µM (highest dose often 61.6 µM), for the others: top-dose activity, negative = inhibition, hits mostly inhibitors | hit rate 0.44% among 230,000 | AID 880, 2007; active = well fitted inhibition curve with a large enough effect, not every such curve was filed as active; inactive = no such curve, though single readings can be large or run the other way; note: % is set by controls: 0 for no effect and ±100 for the full control effect; nearly all actives have a fitted effect of over 30% in size
# TRb SRC2 PPI: qHTS for Inhibitors of the Interaction of Thyroid Hormone Receptor and Steroid Receptor Coregulator 2; AID 1469, 2008; TRbeta-SRC2 peptide binding, fluorescence polarization; receptor liganded with 1 µM T3; Potency, µM (titrated, usually from 106 µM), for the others: at the top dose activity change, negative = inhibition, usual class: inhibitors; hit rate 0.065% among 280,000;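 note: plate controls were bound peptide for no effect and peptide without receptor for full effect; nearly all actives have a fitted effect of over 50% in size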
#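 TRb LBD 0.6 uM + Texas Red SRC2 peptide 20 nM, 1 uM T3, Tris buffer w/ 5% DMSO; compound pinned, 5 h RT; FP read ex 555/em 632; normalized to unbound and bound controls.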
# RECQ1 inh: qHTS Assay for Inhibitors of RecQ-Like Dna Helicase 1 (RECQ1) | RECQ1 DNA unwinding, red fluorescence kinetic read | Potency, µM (highest dose often 57.3 µM), inactives show top-dose activity, negative = inhibition, actives largely listed as inhibitors | ATP-dependent DNA helicase Q1 (Homo sapiens), P46063 | hit rate 0.54% among 240,000 | AID 2549, 2010;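 note: plate controls were vehicle for no effect and no enzyme for full effect; nearly all actives have a fitted effect of over 30% in size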
#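 50 nM RECQ1T1 preincubated 15 min with compound in Tris pH 8.0 buffer with MgCl2, DTT, Tween-20 and 2.5 ug/ml poly(dI-dC); started with 200 nM TAMRA/BHQ-2 forked duplex and 2 mM ATP. Unwinding read as fluorescence (525/598 nm), two reads 2 h apart.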
# An asterisk follows results filed as active; i = inactive; ? = inconclusive; · = no result shown; ! = a repeat was not active; [ ] = dose if it differs, or a comment. Unless noted, calls come from the whole dose curve; as a rule, active = well fitted curve in the direction sought with a large enough effect; inconclusive = small, poorly fitted or top-dose-only effect, or another doubt; inactive = no such curve, though single readings can be large; an effect the other way counts as inactive or inconclusive. Potency is the fitted concentration of half-maximal effect.
SMILES,BLM inh,ERG-DNA inh,TexasRed fluor,RGS12 GoLoco inh,TRb SRC2 PPI,RECQ1 inh
CCOP(=O)(OCC)Oc1nc(Cl)c(Cl)cc1Cl,·,·,0%[201 µM],·,-3%[201 µM],·
Cc1c(COC(=O)C2C(/C=C(\Cl)C(F)(F)F)C2(C)C)cccc1-c1ccccc1 (stereo not drawn),·,·,0%[201 µM],·,-5%[201 µM],·
N[C@H](Cc1ccc2oc3cc(=O)c4ccccc4c-3nc2c1)C(=O)O,·,·,·,3.5µM*,·,·
CC[n+]1c(SC)ccc2cc(OC)ccc21,-2%,-6%,-1%,10µM*,-1%,-5%
O=C1NC(=O)N(c2ccc(Cl)cc2)C(=O)/C1=C\c1ccc(Sc2nc3ccccc3[nH]2)o1,-15%,131%,45µM*[fluorescent],-35%,?,25µM*
ClC1=C(Cl)C2(Cl)C3C(Cl)C=CC3C1(Cl)C2(Cl)Cl (stereo not drawn),4%,1%,-1%,20µM*!,-7%,-4%
COc1ccc(OC)c(N2C(=O)NC(=O)/C(=C/c3ccc([N+](=O)[O-])s3)C2=O)c1,10µM*,55%,14%,-14%,?,26%
O=C(Cc1cc(=O)[nH][nH]1)N/N=C/c1ccccc1Cl,-4%,-4%,1413µM*[quencher],5%,-9%,-8%
Cc1ccc(N2C(=O)/C(=C/c3ccc(CN(CCC#N)S(C)(=O)=O)o3)C(=O)NC2=S)cc1C,-17%,·,5%,131%,11%,25µM*
CN(c1c(Br)cc(Br)cc1Br)c1c([N+](=O)[O-])cc([N+](=O)[O-])cc1C(F)(F)F,·,·,-5%[201 µM],·,1%[201 µM],·
CCOP(=O)(OCC)OC(Cl)C(Cl)(Cl)Cl (stereo not drawn),·,·,3%[201 µM],·,-4%[201 µM],·
CC1(C)OC(c2ccccc2)=C/C(=C/C=C2C(=O)NC(=O)NC2=O)O1,-15%,147%,10%,256%,19%,25µM*
Cc1onc(-c2ccccc2Cl)c1C(=O)NCc1ccc2c(c1)cc(C)n2C,-5%,25µM*,10%,-31%,-7%,-27%
Cc1cc(C2CC2)nc(Nc2ccccc2)n1,·,·,-5%[201 µM],·,-5%[201 µM],·
Cc1cccc(N2C(=O)/C(=C/c3ccc(CN(CCC#N)S(C)(=O)=O)o3)C(=O)NC2=S)c1,-8%,20%,7%,98%,5%,18µM*
O=P(O)(O)CN(CP(=O)(O)O)CP(=O)(O)O,·,·,-2%[201 µM],·,-1%[201 µM],·
C[N+]1(C)C2CCC1CC(OC(=O)c1ccco1)C2 (stereo not drawn),-1%,-14%,-1%,10µM*,0%,-8%
O=C(CN1CCCC1)Nc1ccc(Cl)cc1C(=O)c1ccccc1,-1%,13µM*,-4%,-20%,-6%,-6%
COC(=O)C1C=C2c3cccc4[nH]cc(c34)CC2N(C)C1 (stereo not drawn),-26%,·,24%,-24%,-13%,?
O=C1C=CC(=O)c2ccccc21,·,·,-6%[201 µM],·,-5%[201 µM],·
Cc1cccc(N2C(=O)NC(=O)/C(=C/c3ccc([N+](=O)[O-])o3)C2=O)c1,-8%,?,-5%,23%,8%,1%
COc1ccc(N2C(=O)/C(=C/c3ccc(C)o3)C(=O)NC2=S)cc1,-8%,18%,·,·,·,·
O=[As](O)(O)O,·,·,-1%[201 µM],·,-2%[201 µM],·
CCC(C)c1cc([N+](=O)[O-])cc([N+](=O)[O-])c1O (stereo not drawn),·,·,-6%[201 µM],·,6%[201 µM],·
O=C1NC(=O)N(Cc2ccc(F)cc2)C(=O)/C1=C\c1ccoc1,-20%,?,13%,62%,8%,25µM*
SMILES,BLM inh,ERG-DNA inh,TexasRed fluor,RGS12 GoLoco inh,TRb SRC2 PPI,RECQ1 inh
O=C1c2cccc3cccc(c23)C(=O)N1/N=C/c1c(O)n(-c2ccccc2)c(=O)[nH]c1=O,-9%,-4%,0%,16µM*,-2%,i
CCOS(=O)(=O)OCC,·,·,1%[201 µM],·,5%[201 µM],·
CC1Oc2cc3c(-c4c(O)cc(O)c5c(O)c6c(cc45)OC(C)C(C)C6=O)c(O)cc(O)c3c(O)c2C(=O)C1C (stereo not drawn),-24%,15%,?,3%,3%,25µM*
CCCCN(CC)C(=O)SCCC,·,·,1%[201 µM],·,4%[201 µM],·
COP(=S)(OC)Oc1c(Cl)cc(C)cc1Cl,·,·,2%[201 µM],·,11%[201 µM],·
COc1cc2c(cc1O)C[C@H]1c3c(cc(OC)c(O)c3-2)CCN1C,-23%,·,1%,-35%,-18%,25µM*
CCC[N+]12CCC(CC1)C(C(O)(c1ccccc1)c1ccccc1)C2 (stereo not drawn),0%,2%,-1%,10%,1%,-2%
Cc1ccc(-n2c(O)c(/C=N/N3CCCCC3c3cccnc3)c(=O)[nH]c2=S)cc1 (stereo not drawn),-5%,31%,2%,232%,3%,32µM*
FC(F)(F)c1ccc(OCCCOc2c(Cl)cc(OCC=C(Cl)Cl)cc2Cl)nc1,·,·,0%[201 µM],·,-3%[201 µM],·
COc1ccc(OC)c(N2C(=O)/C(=C/c3ccco3)C(=O)NC2=S)c1,1.6µM*,35%,·,·,·,·
COc1cccc(C(=O)NN(C(=O)c2cc(C)cc(C)c2)C(C)(C)C)c1C,·,·,3%[201 µM],·,0%[201 µM],·
CC(C)N1C(=O)CC2(CC[N+](C)(CCOC(=O)C(O)(c3ccccc3)c3ccccc3)CC2)C1=O (stereo not drawn),1%,6%,0%,16µM*,4%,-8%
O=C1c2ccccc2C(=O)C1C(=O)C(c1ccccc1)c1ccc(Cl)cc1 (stereo not drawn),·,·,-11%[201 µM],·,-24%[201 µM],·
CC[C@]1(O)CC(O[C@@H]2CC(N(C)C)C(O)C(C)O2)c2c(cc3c(c2O)C(=O)c2c(O)ccc(O)c2C3=O)C1C(=O)OC (stereo partly drawn),?,·,40µM*[fluorescent],10%,15%,i
O=C1NC(=S)N(c2ccc(F)cc2)C(=O)/C1=C/c1ccco1,3.2µM*,·,·,·,·,·
COc1cc2c(cc1O)CC1c3c(cc(O)c(OC)c3-2)CCN1C (stereo not drawn),-18%,0%,-3%,3%,-5%,-12%

# Screens: PubChem BioAssay, National Center for Advancing Translational Sciences (NCATS)
